Bioassay records deposited in PubChem by National Center for Advancing Translational Sciences (NCATS).
An excerpt weighted towards active compounds, which were near 7.6% of everything screened.
KB-3-1 cytotox: KB-3-1 parental cell cytotoxicity; KB-3-1 viability, CellTiter-Glo ATP luminescence, 72 h; Potency, µM (series often up to 46.1 µM), most hits filed as cytotoxic; actives 1.4% (n = 400,000); AID 1347075; further: potency means the concentration at half of the fitted maximal effect; on the % scale 0 is the no-effect control and ±100 the full control effect; nearly all actives have a fitted effect of over 60% in size
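Viability of parental KB-3-1 cells, measured by CellTiter-Glo luminescence, followed a 72 h incubation at 37 °C with pinned compounds in phenol-red-free DMEM containing 10% FBS.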
MCF10A rereplic: DNA re-replication induction in MCF 10a cells | MCF 10A DNA re-replication, Hoechst nuclear intensity, 48 h | Potency, µM (series often up to 46.1 µM), inactives show at the highest dose activity, positive = re-replication, hits mostly activators | actives 2.9% (n = 350,000); further: potency means the concentration at half of the fitted maximal effect; % of control where 0% means no effect; nearly all actives have a fitted effect of over 50% in size
KCNH2 WT inh: blocks the wildtype human KCNH2 potassium channel | actives 0.37% (n = 340,000) | Q12809 | activity change, % at 1.84 µM | U2OS, BacMam KCNH2, thallium flux FluxOr; hits give low values | AID 720551;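 active means maximum activity change below -70%; inconclusive means maximum activity change between -70% and -50%; inactive means maximum activity change above -50%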; further: on the % scale 0 is the no-effect control and ±100 the full control effect
Target sequence (Q12809 whole entry, looked up): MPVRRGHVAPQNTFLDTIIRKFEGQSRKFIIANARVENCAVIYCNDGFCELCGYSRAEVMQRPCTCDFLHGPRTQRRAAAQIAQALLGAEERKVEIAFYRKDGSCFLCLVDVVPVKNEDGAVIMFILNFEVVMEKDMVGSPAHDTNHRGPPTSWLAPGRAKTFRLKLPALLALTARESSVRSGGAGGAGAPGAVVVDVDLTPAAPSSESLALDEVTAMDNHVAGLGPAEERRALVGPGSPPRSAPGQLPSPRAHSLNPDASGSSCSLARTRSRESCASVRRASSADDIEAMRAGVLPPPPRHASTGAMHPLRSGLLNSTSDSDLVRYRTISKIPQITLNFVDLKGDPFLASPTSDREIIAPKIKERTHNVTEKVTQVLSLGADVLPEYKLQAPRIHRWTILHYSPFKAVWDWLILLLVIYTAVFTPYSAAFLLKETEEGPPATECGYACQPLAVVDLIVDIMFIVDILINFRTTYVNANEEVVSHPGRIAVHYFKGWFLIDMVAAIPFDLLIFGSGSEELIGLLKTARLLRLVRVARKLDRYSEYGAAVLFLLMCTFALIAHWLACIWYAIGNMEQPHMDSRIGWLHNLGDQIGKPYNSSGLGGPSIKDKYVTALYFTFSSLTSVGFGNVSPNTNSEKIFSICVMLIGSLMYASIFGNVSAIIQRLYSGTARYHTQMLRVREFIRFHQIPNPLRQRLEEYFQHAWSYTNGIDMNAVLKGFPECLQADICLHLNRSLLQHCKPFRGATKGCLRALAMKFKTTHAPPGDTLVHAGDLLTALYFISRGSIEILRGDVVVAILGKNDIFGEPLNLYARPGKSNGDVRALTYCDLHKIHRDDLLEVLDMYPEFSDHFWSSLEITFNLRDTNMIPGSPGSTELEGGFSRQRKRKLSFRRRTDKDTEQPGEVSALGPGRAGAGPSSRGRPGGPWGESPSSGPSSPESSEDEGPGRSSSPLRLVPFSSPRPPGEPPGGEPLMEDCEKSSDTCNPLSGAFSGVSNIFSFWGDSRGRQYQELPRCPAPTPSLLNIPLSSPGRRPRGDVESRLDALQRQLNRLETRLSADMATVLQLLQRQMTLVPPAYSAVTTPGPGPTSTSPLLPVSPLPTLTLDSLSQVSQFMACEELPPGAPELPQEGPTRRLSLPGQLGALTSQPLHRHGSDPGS
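U2OS cells were transduced with wild-type KCNH2 virus (2.03 x 10^8 / mL) for 4 h at room temperature, then cultured overnight at 37 C. Thallium flux was read with FluxOr dye. Rate constants were normalized to DMSO controls.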
KCNH2 3.1 block: KCNH2 3.1 (human) potassium channel inhibition. activity change, % (tested at about 1.8 µM). actives 0.95% (n = 340,000). AID 720553. U2OS KCNH2 3.1, thallium flux FluxOr; hits give low values;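 active means maximum activity change below -70%; inconclusive means maximum activity change from -70% to -50%; inactive means maximum activity change above -50%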;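 further: thallium influx rate constant from kinetic fluorescence after stimulation buffer; on the % scale 0 is the no-effect control and ±100 the full control effect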
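Virally transduced U2OS (3.1 isoform, 4 h infection in dark at RT) → overnight 37 C → FluxOr + Red40 in HBSS/HEPES, 45 min → stimulation buffer, 2 min kinetic read → rate constant vs DMSO controls.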
KB-V1 MDR tox: KB-V1 MDR subline cytotoxicity | Potency, µM (series often up to 46.1 µM), hits mostly cytotoxic | AID 1347076 | KB-V1 MDR cells viability, CellTiter-Glo, 72 h | actives 3.4% (n = 400,000); further: potency means the concentration at half of the fitted maximal effect; on the % scale 0 is the no-effect control and ±100 the full control effect; nearly all actives have a fitted effect of over 60% in size
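Luminescent ATP read-out (CellTiter-Glo, 10 min) measures survival of drug-selected KB-V1 MDR cells after 72 h, 37 degrees C compound exposure. Medium: phenol-red-free DMEM, 10% FBS. Values from fitted concentration-response curves.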
SW480 rereplic: induces DNA re-replication in SW480 colon adenocarcinoma cells | AID 624297 | SW480 DNA re-replication, Hoechst DNA content imaging, 48 h | actives 1.8% (n = 340,000) | Potency, µM (titrated, usually from 46.1 µM), inactives show top-dose re-replication activation, most hits filed as activators; further: potency means the concentration at half of the fitted maximal effect; % of control where 0% means no effect; nearly all actives have a fitted effect of over 55% in size
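DNA re-replication was detected as more nuclei of elevated Hoechst intensity after 48 hr exposure to compound (23 nL pinned per well of 250 cells).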
An asterisk follows results filed as active; i = inactive; ? = inconclusive; . = not tested or not shown; ! = not active in a repeat; [ ] = remark or other dose. Unless noted, the call rests on the fitted dose curve; in most records, active means well fitted curve in the direction sought with a large enough effect; inconclusive means small, poorly fitted or top-dose-only effect, or another doubt; inactive means no such curve, though single readings can be large; an effect the other way counts as inactive or inconclusive.

SMILES | KB-3-1 cytotox | MCF10A rereplic | KCNH2 WT inh | KCNH2 3.1 block | KB-V1 MDR tox | SW480 rereplic
Cn1c(N=Nc2ccccc2)nc2ccccc21 | i | ? | 2.1 | -16.9 | 8.2µM* | ?
COc1ccc(-c2nc(-c3cccc(C)c3)nc(N3CCN(C)CC3)c2C#N)cc1 | 5.8µM* | ? | 1.3 | 32.5 | 4.61µM* | ?
COc1cccc(/C=N/NC(=O)c2ccc3nc[nH]c3c2)c1O | i | 5.3% | 5.4 | -1.4 | i | ?
CC(C)COc1ccc2[nH]c3c(c2c1)CCCC3=O | 0.92µM* | 0.4% | 1.8 | -3.0 | 0.184µM* | -3.9%
Oc1ccccc1-n1c(-c2ccccc2)ccc1-c1ccccc1 | i | 20.6µM* | 17.2 | -1.5 | i | 14.0%
CC1=CN2C(=N)/C(=C/c3ccco3)C(=O)N=C2S1 | i | 9.7% | 2.0 | 16.6 | i | -124.0%
CC(C)(C)c1nc2scc(-c3ccc(Cl)cc3)c2c(=O)o1 | i | -2.5% | -7.3 | -81.7* | i | -9.1%[9.22 µM]
COc1ccc(CC(=O)Nc2cccc(-c3nnc(-c4ccccc4)o3)c2)cc1OC | ? | 20.6µM* | 8.9 | 3.1 | ? | 43.8%
CC1CCCCC12NC(=O)N(CC(=O)N1CCN(S(=O)(=O)/C=C/c3ccccc3)CC1)C2=O (centres undefined) | i | 0.4% | -11.2 | 8.6 | i | 4.0%
COc1ccc2[nH]c(C)c(C(=O)CNc3nccs3)c2c1 | i | . | . | . | i | .
N#Cc1ccc(NC(=O)Cn2cnc(S(=O)(=O)N3CCc4ccccc43)c2)cc1 | i | -2.0% | -4.0 | 1.8 | i | -10.6%
Cc1ccc(S(=O)(=O)N2C=CC(C(F)(F)F)=NCC2)cc1 | i | 2.4% | -76.5* | 13.3 | i | 3.6%[9.22 µM]
COc1ccccc1/C=C/c1nc2ccccc2o1 | ? | . | . | . | i | .
COc1cccc(CNC(=O)COc2ccc(C(=O)c3ccccc3)cc2)c1 | ? | ? | -3.9 | -10.3 | 20.6µM* | ?
Cc1cccc(C)c1Nc1c(-c2ccc(N3CCOCC3)cc2)nc2cnccn12 | i | 23.1µM* | -2.8 | -7.9 | i | ?
Cc1ccc(S(=O)(=O)CCOC(=O)CNC(=O)OCc2ccccc2)cc1 | i | . | -16.9 | -3.5 | i | .
Cc1c(Cc2ccccc2)c(=O)oc2cc(O)ccc12 | i | 11.4% | -10.5 | 1.2 | i | ?
CCc1nnc(SCC(=O)NC2CC2)n1CC | i | -3.0% | 6.0 | 11.6 | i | -5.9%
CC(C)=CCC/C(C)=C/C(N)=O | i | -0.8% | 1.2 | 8.7 | i | -5.4%
CC(=O)Nc1cccc(NC(=O)c2cc(-c3cccnc3)nc3ccc(Br)cc23)c1 | i | 11.6µM* | 21.1 | -6.1 | i | ?
CC(=O)Nc1ccc2nc(-c3cc(C)ccc3C)[nH]c2c1 | ? | . | . | . | 16.4µM* | .
c1ccc(NC2=NCCCCS2)cc1 | i | 6.1% | -17.3 | -1.1 | i | -0.9%
CN(C)/C=N/c1ncc(C(=O)c2ccc(-c3ccccc3)cc2)s1 | i | 9.2µM* | -4.4 | 6.2 | 11.6µM* | 11.9%
COc1ccc(NC(=O)COC(=O)COc2cccc(Br)c2)cc1OC | i | -3.9% | 7.5 | -1.5 | i | -2.7%
CCOc1ccc(-c2nn(-c3ccccc3)cc2/C=C2\SC(N)=NC2=O)cc1C | ? | 10.3µM* | 0.8 | -9.2 | i | -2.3%
SMILES | KB-3-1 cytotox | MCF10A rereplic | KCNH2 WT inh | KCNH2 3.1 block | KB-V1 MDR tox | SW480 rereplic
Cc1ccc(-c2c(C(=O)NCc3ccc(F)cc3)oc(=O)c3ccccc23)cc1 | i | 8.6% | 1.1 | -7.1 | 16.4µM*! | 0.2%
COc1ccc(NS(=O)(=O)c2ccc(N3CC(O)=C(c4ccccc4)C3=N)cc2)cc1 | i | -6.5% | 2.1 | -4.3 | i | 1.3%
COc1ccccc1NC(=O)COc1ccc(-c2nn(C)c(=O)c3ccccc23)cc1 | ? | 15.2% | 0.1 | 18.6 | 18.4µM*! | 0.1%
Cc1ccc(C)c(N2CCN(C(=O)C3CCN(c4nc5ccc(C)cc5[nH]4)CC3)CC2)c1 | i | . | . | . | i | .
CCc1ccc(C(O)c2ncc(-c3ccccc3OC)[nH]2)cc1 (centres undefined) | i | . | . | . | i | .
CN1CCC(=C(c2ccccc2)c2ccc(Br)cc2)CC1 | i | 22.3% | -37.1 | -96.8* | ? | -3.3%
Cc1cc(C)n(-c2nc3ccccc3nc2N2CCCCCC2)n1 | i | 13.9% | 1.6 | -15.5 | i | 3.8%
Cc1ccc(NS(=O)(=O)c2ccc(C(=O)N3CCN(S(=O)(=O)c4ccccc4)CC3)cc2)cc1 | ? | 7.4% | -1.7 | 4.0 | ? | 25.9µM*
O=C(Nc1nc(-c2cc(Cl)sc2Cl)cs1)c1ccc(Br)s1 | 20.6µM* | ? | -13.3 | -18.6 | ? | -7.0%
CN(C)CCNC=C(C(=O)Nc1ccc(Cl)cc1Cl)C(=O)Nc1ccc(Cl)cc1Cl | i | ? | 8.8 | -6.9 | ? | ?
Oc1c(Br)cc(Br)c2cccnc12 | i | ? | 4.4 | -1.5 | ? | ?
CSc1nc(C)c2c(n1)N(c1ccc(C(C)C)cc1)CC2 | i | 8.1% | -14.7 | -3.2 | 8.2µM* | 14.1%
Cc1ccc2[nH]c3ccccc3c(=O)c2c1 | i | 16.4µM* | 22.1 | 6.3 | i | ?
Cc1nc2c(-c3ccccc3)c(C)nn2c(C)c1CCC(=O)NCc1cccc(Cl)c1 | i | . | . | . | i | .
COc1cccc(CN(C)CC(=O)NC(=O)NCc2ccccc2)c1 | i | 18.9% | 4.6 | -13.4 | 20.6µM* | -3.5%
CC1CCc2sc3ncn4nc(C(=O)NCc5ccco5)nc4c3c2C1 (centres undefined) | i | 1.8% | 6.5 | -76.8* | 6.51µM* | -5.0%
CC(C)C[C@@H](CN1CCC[C@@H]1CN1C(=S)NC[C@@H]1Cc1ccc(O)cc1)N1C[C@H](Cc2ccccc2)N(CCc2ccccc2)C1=S | ? | . | . | . | i | .
CC(=O)Nc1ccc2ccccc2c1 | i | 17.7% | 8.6 | 16.2 | i | -13.2%
Cc1cc(C)n2nc(C(=O)N/N=C/c3c4ccccc4cc4ccccc34)nc2n1 | i | 8.2µM* | -0.5 | -7.7 | ? | ?
